In PubChem BioAssay (EPA / NIEHS):
“And” between values parts separate entries of the source, which are not always exact repeats. Identical values can stand only once. The source made the active and inactive calls. Rule for the calls: active = hit-call score of the fitted dose curve at least 0.9, where 1 is the maximum; inactive = score below 0.9.

assay: IUF_NPC4_neurite_length_120hr: Leibniz Research Institute for Environmental Medicine (IUF) 120-hour Neuronal Morphology Assay for Neurite Length (NPC4) (AID 2284302)
Method: IUF_NPC2-5 is a cell-based, multiplexed assay that uses hNPC, a human primary neural progenitor cells, with measurements taken at 72 or 120 hours after chemical dosing in a 96-well plate. Human neural progenitor cells (hNPC) are generated from human fetal brain cortex at gestational week (GW) 16-19. In the neural progenitor cell migration and differentiation assay (NPC2-5), hNPCs grown as spheres are plated on an extracellular matrix and migrate and differentiate out of the sphere core. The processes radial glia migration, neuronal and oligodendrocyte migration as well as neuronal differentiation, neuronal morphology and oligodendrocyte differentiation are studied using automated phase contrast imaging and automated fluorescence imaging in combination with high content image analysis. In parallel, the cell viability is assessed using an alamar blue viability assay and the cytotoxicity using a lactate dehydrogenase dependent membrane integrity assay.IUF_NPC4_neurite_length_120hr is one of 12 assay components measured from the IUF_NPC2-5 assay. The neurite length at 120 hr is the mean length in um of all neurons (see IUF_NPC3_neuronal_differentiation_120hr) that are identified by the skeletonization algorithm in Omnisphero.Data from the IUF_NPC4_neurite_length_120hr component was analyzed at the endpoint IUF_NPC4_neurite_length_120hr in the positive analysis fitting direction relative to DMSO as the negative control and baseline of activity. Using a type of differentiation reporter, gain or loss-of-signal activity can be used to understand developmental effects.
Culture protocol: After the cell expansion period the cells are cultured for up to four weeks in which they are passaged every week as described in 3.6. Between one to three days after passaging spheres at a size of 0.3 mm are picked for the test method. For the assessment of neural progenitor cell migration and differentiation, the spheres are plated on poly-D-lysine/laminin coated 96-well flat bottom plates in differentiation medium (N2) to initiate migration and differentiation. Thereby one 0.3 mm big sphere is plated in the middle of a well. The differentiation medium consists of DMEM and Ham's F12 at a ratio of 3 to 1 supplemented with 1% N2 and 1% penicillin and streptomycin. Within 5 days NPCs radially migrate out of the sphere core and differentiate into radial glia cells (nestin positive), neurons (TUBB3 positive), oligodendrocytes (O4 positive) and astrocytes (GFAP positive). Cultivation during the test method is performed at 37C and 5% CO2 at a ph of 7.2-7.6.Exposure: 0.3 mm big hNPC are plated in the already prepared test conditions. Exposure starts at day 0 of differentiation and is continued over five days of differentiation until the experiment is terminated. Cells are fed with fresh medium at day 3 of differentiation. Therefore, half of the test condition solution (e.g. solvent control or compound dilution) is replaced by freshly prepared test condition solution.Test Method: Migration distance and cytotoxicity is determined after 72 hours based on brightfield images of each well. The assay is terminated by the assessment of cell viability and cytotoxicity as well as cell fixation after 120 h. Immunocytochemistry is performed for Hoechst positive nuclei, TUBB3 positive neurons and O4 positive oligodendrocytes. On the ICC images, migration after 120 hours, neuronal and oligodendrocyte number, neuronal morphology and neuron/oligodendrocyte specific migration is assessed. immunocytochemical staining (ICC) generates an image for each sphere. The plates are scanned using an automated high content imaging device and all nuclei and their positions are determined automatically based on their intensity and size. Images are imported to the Omnisphero software to run the image analysis that measures the following endpoints. The method is set up for 8 test conditions including 7 compound concentrations and one SC. […]

Q: For `Cc1ccc(OP(=O)(Oc2ccc(C)cc2)Oc2ccc(C)cc2)cc1` (tested in a mixture with another compound), which outcome is on record?
A: inactive

Q: With `CCOP(=O)(Oc1cnc(C(C)(C)C)nc1)OC(C)C` (stereo unspecified) as the compound, how does the outcome read?
A: inactive

Q: Which outcome does the source give for `C[n+]1ccc(-c2ccccc2)cc1` here?
A: inactive

Q: Which outcome does the source give for `CC1(C)C(C=C(Cl)Cl)[C@H]1C(=O)O[C@H](C#N)c1cccc(Oc2ccccc2)c1` (stereo partly specified) here?
A: inactive

Q: Which outcome does the source give for `[O-][Cl+3]([O-])([O-])O` here?
A: inactive

Q: Which outcome does the source give for `Brc1ccc(Oc2cc(Br)c(Br)cc2Br)c(Br)c1` here?
A: inactive

Q: With `[CH3][Hg][Cl]` as the compound, how does the AC50 read?
A: 298 nM (active) and 69.7 nM (active)

Q: Which outcome does the source give for `CCOP(=S)(OCC)SCS(=O)C(C)(C)C` (stereo unspecified) here?
A: inactive

Q: With `CNC1(c2ccccc2Cl)CCCCC1=O` (stereo unspecified) as the compound, how does the outcome read?
A: inactive

Q: With `CCOP(=O)(OCC)SCSCC` as the compound, how does the outcome read?
A: inactive

Q: With `CC1(C)C(C=C(Cl)Cl)C1C(=O)O[C@H](C#N)c1cccc(Oc2ccccc2)c1` (stereo partly specified) as the compound, how does the outcome read?
A: inactive

Q: For `CCOP(=O)(OCC)SCSC(C)(C)C`, which outcome is on record?
A: inactive

Q: With `CC1(C)C(C=C(Cl)c2ccc(Cl)cc2)C1C(=O)OC(C#N)c1ccc(F)c(Oc2ccccc2)c1` (stereo unspecified) as the compound, how does the outcome read?
A: inactive

Q: With `CC(C)CCCCCCCOP(=O)(Oc1ccccc1)Oc1ccccc1` as the compound, how does the outcome read?
A: inactive

Q: For `CC(C)CC(C)c1sccc1NC(=O)c1cn(C)nc1C(F)(F)F` (stereo unspecified), which outcome is on record?
A: inactive

Q: With `CC(=O)[O-].CC(=O)[O-].O.O.O.[Pb+2]` as the compound, how does the outcome read?
A: inactive

Q: For `CNC(=N[N+](=O)[O-])NCC1CCOC1` (stereo unspecified), which outcome is on record?
A: inactive

Q: Which outcome does the source give for `C[n+]1ccc(-c2cc[n+](C)cc2)cc1` here?
A: inactive

Q: Which outcome does the source give for `CC1(C)[C@@H](C=C(Cl)Cl)[C@@H]1C(=O)O[C@@H](C#N)c1ccc(F)c(Oc2ccccc2)c1` here?
A: inactive

Q: Which outcome does the source give for `CCOP(=O)(OCC)OC(Cl)C(Cl)(Cl)Cl` (stereo unspecified) here?
A: inactive

Q: Which AC50 does the source give for `C/C(=C/C=C/[C@@H](C)C(=O)O)[C@H]1CN[C@H](C(=O)O)[C@H]1CC(=O)O` here?
A: 40.6 nM (active)

Q: For `CC(=O)[O-].[Tl+]`, which AC50 is on record?
A: 34600 nM (active)

Q: Which outcome does the source give for `CC1(C)[C@H](C=C(Cl)Cl)[C@H]1C(=O)OCc1c(F)c(F)cc(F)c1F` here?
A: inactive

Q: With `CC1(C)[C@H](C(=O)O[C@H](C#N)c2cccc(Oc3ccccc3)c2)[C@@H]1C=C(Br)Br` as the compound, how does the outcome read?
A: inactive

Q: Which AC50 does the source give for `O=[As]O` here?
A: 752 nM (active)

Q: With `[Cd+2].[Cl-].[Cl-]` as the compound, how does the AC50 read?
A: 7580 nM (active)

Q: With `COP(=O)(OC)SCN1C(=O)c2ccccc2C1=O` as the compound, how does the outcome read?
A: inactive

Q: Which outcome does the source give for `Brc1ccc(Oc2ccc(Br)cc2Br)c(Br)c1` here?
A: inactive

Q: With `O=C1N[C@@H]2C(=C[C@H](O)[C@@H](O)[C@H]2O)c2cc3c(c(O)c21)OCO3` as the compound, how does the AC50 read?
A: 14.8 nM (active)

Q: For `CP(=O)(O)CCC(N)C(=O)O` (stereo unspecified), which outcome is on record?
A: inactive

Q: For `Cn1nc(C(F)(F)F)c(CS(=O)(=O)C2=NOC(C)(C)C2)c1OC(F)F`, which AC50 is on record?
A: 42300 nM (active)
